From PubChem BioAssay AID504861 (Broad Institute, 2011)
Among all 1,200 compounds or so, about 290 (24%) were called active. About 3% were inconclusive and are not listed.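 The calls were made as follows: active = compounds lowering cell viability signal with fitted half-maximal concentration at most ten times their highest tested concentration; inconclusive = flat fit with 30 to 70% signal loss, or poor fit; inactive = the rest.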 A selection follows. Potency and affinity values are given separately.

Assay: HEK293T cell viability reduction, dose response, cytotoxicity control for LMP1 NF-kB inhibitor project, CellTiter-Glo luminescence, cherry-picks (AID 504861)
Conditions: CellTiter-Glo ATP luminescence, 48 h; series mostly up to 26 µM; activity change, negative = cytotoxicity: at the top concentration

| SMILES | activity change, negative = cytotoxicity |
| --- | --- |
| CC(C)Oc1ccc(C(=O)Nc2nnc(SCC(=O)N3CCOCC3)s2)cc1 | 6.68% (inactive) |
| CCOc1ccc(N/C=C/C(=O)c2ccccc2)cc1 | -0.393% (inactive) |
| Clc1cccc(CN2CCCCCC2)c1 | 10.6% (inactive) |
| CC(=O)c1ccc(N2CCN(c3ccnc4cc(Cl)ccc34)CC2)cc1 | 13.3% (inactive) |
| c1ccc(C2c3[nH]c4ccccc4c3CCN2Cc2cccn2-c2ccccn2)nc1 (stereo not given) | -10.6% (inactive) |
| Cn1c(=O)c2ncn(CC(=O)O)c2n(C)c1=O | 4.94% (inactive) |
| Cc1cc(C)c(S(=O)(=O)Nc2nnc(CC(C)C)s2)c(C)c1 | -7.02% (inactive) |
| CCn1c(=O)c2c(cnn2C)c2ccccc21 | -0.458% (inactive) |
| COc1cc(Cl)cc(C(c2c(C(=O)O)[nH]c3ccccc23)c2c(C(=O)O)[nH]c3ccccc23)c1O | 1.58% (inactive) |
| O=C1CC(c2ccccc2)Oc2ccccc21 (stereo not given) | 0.786% (inactive) |
| CCOC(=O)c1c(NC(=O)C2C3CCC(O3)C2C(=O)O)sc(C)c1-c1ccc(F)cc1 (stereo not given) | 5.9% (inactive) |
| Cc1nc2sc(C(N)=O)c(N)c2c2c1CCCC2 | 9.87% (inactive) |
| O=C(NC(Cc1c[nH]c2ccccc12)C(=O)Nc1ccc(F)c([N+](=O)[O-])c1)c1cccs1 (stereo not given) | -7.73% (inactive) |
| COCC(=O)N1CCC(Oc2ccc(C(=O)N3C[C@H]4CC[C@H]3C4)cc2)CC1 | -0.594% (inactive) |
| CC1=C(C(=O)OCc2ccc3c(c2)OCO3)C(c2ccc(Cl)cc2)NC(=O)N1 (stereo not given) | -5.93% (inactive) |
| COc1ccc(N2Cc3cccc(C(=O)NC(C)CCc4ccco4)c3C2=O)cc1 (stereo not given) | 3.59% (inactive) |
| COc1ccc(CCNC(=O)CSC(=O)c2ccccc2)cc1OC | 7.63% (inactive) |
| CCCN(CC1CC1)c1nc(C)nc(Nc2c(Cl)cc(Cl)cc2Cl)c1Cl | 1.47% (inactive) |
| CC(C)Nc1nnc(SCC(=O)c2c(N)n(Cc3ccccc3)c(=O)n(C)c2=O)s1 | 1.95% (inactive) |
| COc1cccc(C(=O)OCn2nnc3ccccc3c2=O)c1OC | 11% (inactive) |
| COc1ccc(C(=O)Nc2ccc(N3CCN(C(=O)c4ccccc4C)CC3)cc2)cc1 | -2.23% (inactive) |
| COc1ccc2sc3c(=O)[nH]c4ccccc4c3c2c1 | 14.3% (inactive) |
| CCOc1ccccc1C(=O)N[C@H](C(=O)OCc1cc([N+](=O)[O-])cc2c1OCOC2)C(C)C | 8.07% (inactive) |
| Cc1ccc(S(=O)(=O)N2CCCCC2)cc1NC(=O)CNc1ccccc1N1CCCC1=O | 3.36% (inactive) |
| O=C(c1ccc(Cl)cc1)N1CCN(CCOc2ccccc2)CC1 | 0.74% (inactive) |
| Cn1c(CC(=O)Nc2ccc(F)cc2)nnc1SCC(=O)Nc1nncs1 | 2% (inactive) |
| O=C(O)c1ccc(C=NNC(=O)c2cccc3ccccc23)cc1 | 10.4% (inactive) |
| Cc1cccc(/C=N/NC(=O)CNc2cccc3ccccc23)n1 | -0.716% (inactive) |
| O=C(/C=C/Nc1cccc(C(F)(F)F)c1)C(F)(F)F | -1.79% (inactive) |
| O=C(CN1C(=O)c2ccccc2S1(=O)=O)c1ccccc1F | 1.26% (inactive) |
